# Bioassay records: PubChem, several laboratories
# CYP2C19 inhib: blockers of cytochrome P450 2C19 activity – biochemical, luminescence, ADME assay, primary screen; P33261; CYP2C19 Supersomes, luciferin-H EGE luminescence, 30 min; inhibition, % at 5 µM; 96,000 compounds, 21% hits;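 active means CYP2C19 inhibition above a set limit at 5 µM in the primary screen, cut at about 50% in these data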;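 further: plate controls were negative control wells for no effect and 2.5 mM tranylcypromine positive control for full effect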
# MRP reversal: reversal of MRP1-mediated doxorubicin resistance, primary screen, H69AR cells, doxorubicin co-treatment; 85,000 compounds, 0.04% hits; differential viability (reversal), % at 10 µM; H69AR cells + 2 uM doxorubicin, CellTiter-Glo, 72 h;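 active means viability drop by adding the cancer drug above about 55%, with treated viability meeting a 40% cutoff, limit read from the data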;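 further: viability without doxorubicin minus viability with 2 µM doxorubicin for each compound; larger differential means the compound sensitizes cells more to doxorubicin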
# CYP2C9 act: human CYP2C9 activators, primary screen, biochemical, luminescence; activation factor at 5 µM; Cytochrome P450 2C9 (Homo sapiens), P11712; recombinant CYP2C9, luciferin-H conversion; active compounds read high; factor 1 = untreated enzyme, 0 = blocked; 96,000 compounds, 1.4% hits;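 active means activation factor of 2 or more for CYP2C9 at a 5 µM dose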;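 further: 0 = sulfaphenazole-blocked wells and 1 = vehicle-only wells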
# Target sequence (P11712 whole entry, looked up): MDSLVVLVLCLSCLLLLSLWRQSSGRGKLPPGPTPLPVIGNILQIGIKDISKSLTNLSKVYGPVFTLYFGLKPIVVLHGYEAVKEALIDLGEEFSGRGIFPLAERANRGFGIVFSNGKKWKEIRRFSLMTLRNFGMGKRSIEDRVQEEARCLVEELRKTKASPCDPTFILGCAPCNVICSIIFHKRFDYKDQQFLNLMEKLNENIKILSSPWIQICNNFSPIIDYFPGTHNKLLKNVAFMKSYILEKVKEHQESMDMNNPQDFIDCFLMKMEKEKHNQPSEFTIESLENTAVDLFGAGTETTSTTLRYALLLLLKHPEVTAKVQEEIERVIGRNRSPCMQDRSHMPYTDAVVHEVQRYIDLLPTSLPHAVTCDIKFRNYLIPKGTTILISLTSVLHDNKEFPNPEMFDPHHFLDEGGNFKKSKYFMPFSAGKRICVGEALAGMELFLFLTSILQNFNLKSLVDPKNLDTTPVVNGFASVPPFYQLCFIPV
# CYP2C19 act: human CYP2C19 activators, primary screen, biochemical, luminescence. 96,000 tested, under 10 active. AID 1025, 2008. Cytochrome P450 2C19 (Homo sapiens), P33261. recombinant CYP2C19, luciferin-H EGE luminescence; active compounds read high; 0 = fully inhibited enzyme, 1 = untreated enzyme. activation factor at 5 µM;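 active means activation factor of at least 2 at 5 µM in the primary screen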;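 further: 0 = wells with 2.5 mM tranylcypromine and 1 = vehicle-only wells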
# CYP2C9 inh: blockers of cytochrome P450 2C9 activity – biochemical, luminescence, ADME assay, primary screen. inhibition, % at 5 µM. P11712. 96,000 compounds, 20% hits. CYP2C9 Supersomes, luciferin-H conversion;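 active means blocking of liver enzyme CYP2C9 beyond about 50% at 5 µM, limit read from the data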
# MRP1 act: H69AR viability gain despite doxorubicin, primary screen, MRP-1 activator project, H69AR cells, CellTiter-Glo | viability rescue | viability increase, % at 10 µM | 140,000 compounds, 0.61% hits | AID 799, 2007;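 active means viability gain under doxorubicin at or above a set limit, the compound median plus 3 SD, cut at about 4.7% in these data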;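 further: MRP-1 overexpressing cells given doxorubicin 25 µM after compound pretreatment; 18-22 h compound pretreatment then 72 h with doxorubicin before readout; 0% = doxorubicin-only wells and 100% = vehicle-treated cells without doxorubicin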
# An asterisk follows results filed as active; nt = not tested or not shown. Only some compounds are listed: those with a hit (about 21% of all), similar ones and a draw of the others.
SMILES,CYP2C19 inhib,MRP reversal,CYP2C9 act,CYP2C19 act,CYP2C9 inh,MRP1 act
Cc1c(C(=O)N2CCN(c3ccccn3)CC2)sc2ncnc(N3CCOCC3)c12,19,4,0.4,0.8,58*,-1
CCCNC(=O)C1CN(S(=O)(=O)c2ccccc2)CCN1S(=O)(=O)c1ccccc1 (stereo not given),8,3,1,0.9,1,0
CC(Sc1nncn1C)C(=O)Nc1nnc(C(C)C)s1 (stereo not given),-8,-13,1.1,1.1,-6,-1
COc1cc(NC(C(=O)Nc2cccc(C(C)=O)c2)c2ccccc2)cc(OC)c1OC (stereo not given),nt,nt,nt,nt,nt,-2
Cc1cc(NO)c(C(C)C)cc1N=O,nt,nt,nt,nt,nt,-3
Cc1ccc(S(=O)(=O)NC(C)(C)CSc2nnc(N)s2)cc1,99*,-3,0.2,0,80*,0
O=C(CCCOc1ccc(Cl)cc1Cl)NN1CCOCC1,nt,nt,nt,nt,nt,-1
Cc1cccc(-n2ncc3c(NCCCn4ccnc4)ncnc32)c1,90*,-1,0.1,0.1,91*,-3
CC(=O)NC1CC2CCC(C1)N2Cc1ccc(C)cc1 (stereo not given),54*,10,1,0.5,-1,-1
CN(CC(=O)N1CCN(c2ccccc2F)CC1)S(=O)(=O)c1cnc[nH]1,99*,4,0,0,100*,-1
Cc1noc(C)c1CSc1ncnc2ccccc12,96*,14,0.1,0,86*,-1
Cn1c(=O)[nH]c(=O)c2c1nc(CN1CCN(Cc3ccccc3)CC1)n2CC(N)=O,-7,-9,1.1,1.1,-11,-1
CC(Sc1nnc(C2CCCCC2)n1N)C(=O)NCc1ccc2c(c1)OCO2 (stereo not given),32,-2,0.7,0.7,31,-1
O=C(Cn1c(COc2ccccc2)nc2ccccc21)Nc1cc(Cl)cc(Cl)c1,nt,nt,nt,nt,nt,-3
Oc1ccccc1/C=N/n1cnn(Cc2ccccc2Cl)c1=S,nt,nt,nt,nt,nt,-1
O=C(CSc1nnnn1C1CCCC1)Nc1ccc2c(c1)OCO2,39,-10,0.5,0.6,55*,-1
CCOC(=O)N1CCC(NC(=O)c2cc(C(=O)NCC(OC)OC)ccc2CO)CC1,-4,11,1,1,-2,-3
O=C(COc1ccccc1)Nc1ccccc1Oc1ccccc1,nt,nt,nt,nt,nt,-2
Cc1nn(Cc2ccc(Cl)cc2)c(C)c1NC(=O)CSc1nc2c(c(C(F)(F)F)n1)CCc1ccccc1-2,28,nt,0.3,0.7,72*,1
COc1ccc(CCNC(=O)COc2ccc(S(=O)(=O)N3CCOCC3)cc2)cc1OC,15,18,0.5,0.9,50*,-2
Cn1c2ccccc2c(=O)c2c(=O)n(C3CCCCC3)c(-c3ccco3)nc21,nt,nt,nt,nt,nt,-4
COc1ccc(NC(=O)CC2C(=O)N(c3ccc(F)cc3)C(=S)N2NC(=O)c2ccccc2)cc1 (stereo not given),nt,nt,nt,nt,nt,6.4*
CC(C)COc1ccc(CNC(=S)N/N=C/c2ccc([N+](=O)[O-])cc2)cc1,18,2,0.2,0.8,80*,-1
CCOC(=O)COc1cccc2c(=O)n(CC(=O)N3CCCc4ccccc43)ccc12,8,6,1,0.9,1,-1
Cc1ccc(S(=O)(=O)n2cc(-c3ccccc3)c(N)n2)cc1,52*,3,0.1,0.5,90*,-1
SMILES,CYP2C19 inhib,MRP reversal,CYP2C9 act,CYP2C19 act,CYP2C9 inh,MRP1 act
Cn1c(=O)c2c(ncn2CC(=O)OCc2ccccc2)n(C)c1=O,2,8,0.4,1,63*,1
Cc1cc(NC(=O)C(C)Oc2ccc(Cl)cc2Cl)n(-c2ccccc2)n1 (stereo not given),75*,-1,0.4,0.3,63*,-3
Cc1[nH]n(-c2ccc(F)cc2)c(=O)c1C=Nc1ccc(S(=O)(=O)N(C)C)cc1,nt,nt,nt,nt,nt,1
O=C(OCC(=O)N1CCN(C(=O)c2ccco2)CC1)c1ccccc1OCc1ccccc1,64*,-12,0.1,0.4,87*,-4
N=C1c2ccccc2CN1NC(=O)c1cccc(S(=O)(=O)N2CCCC2)c1,nt,nt,nt,nt,nt,-1
Nc1nc(NC(=O)C(Cl)(Cl)Cl)nn1-c1ccccc1,nt,nt,nt,nt,nt,-2
Cc1ccc(NCc2nnc(SC(C)C(=O)N/N=C/c3ccc(C)o3)n2-c2ccccc2)cc1 (stereo not given),29,nt,0.9,0.7,9,0
CCOCCCNS(=O)(=O)c1ccc(NC(=O)c2ccccc2)cc1,-7,8,1,1.1,2,-1
COc1ccc(OC)c(-n2c(SCC(N)=O)nnc2-c2c[nH]c3ccccc23)c1,39,-1,0.4,0.6,58*,-3
CSc1ccccc1NC(=O)COc1ccc(Cl)cc1Cl,nt,nt,nt,nt,nt,-3
Fc1ccc(CSc2nsc(SCc3ccc(F)cc3)n2)cc1,24,7,0.8,0.8,15,-2
Cc1ccc(S(=O)(=O)N(C)C)cc1NC(=O)CCNC(=O)c1ccccc1Cl,nt,nt,nt,nt,nt,0
O=C(Nc1ccccc1-c1ccccc1)c1cccc([N+](=O)[O-])c1,91*,nt,0.6,0.1,42,-1
COC(=O)c1cn(Nc2ncc(C(F)(F)F)cc2Cl)c(=O)c2ccccc12,52*,3,0.7,0.5,35,2
Cc1cc(N2CCC(C(=O)NC3CC3)CC2)nc(-c2ccccc2)n1,37,-11,0.9,0.6,6,-1
CCn1ncc(C2=NOC(C(=O)NCc3ccc(OC)cc3)C2)c1C (stereo not given),-4,-41,0.9,1,8,-4
Cc1cc(C(=O)NCC(=O)OCC(=O)Nc2ccc(OC(F)F)cc2)ccc1[N+](=O)[O-],nt,nt,nt,nt,nt,0
O=C(Nc1ccccc1Cl)N1CCN(c2ccc3nnc(-c4ccccc4)n3n2)CC1,69*,22,0.1,0.3,89*,-1
CSCCC(NC(C)=O)C(=O)Oc1ccc2c3c(c(=O)oc2c1)CCCC3 (stereo not given),15,0,2.8*,0.8,-181,-3
CCc1ccc(OCC(=O)NC(=S)Nc2ccc(S(=O)(=O)NC3CCCCC3)cc2)cc1,6,nt,0.3,0.9,74*,-2
CC(=O)Nc1ccc(/C(C)=N/NC(=O)C2CC2c2ccccc2)cc1 (stereo not given),nt,nt,nt,nt,nt,0
CN1C(=O)C(C(=O)NC(C)(C)C)C2c3ccccc3OC13CCCCC23 (stereo not given),58*,-1,0.4,0.4,60*,-3
N#CCCNC(=O)Cn1c(COc2ccc(Cl)cc2)nc2ccccc21,nt,nt,nt,nt,nt,5.6*
COc1ccc(N2CCN(C(=O)CCNS(=O)(=O)c3ccc(Br)s3)CC2)cc1,80*,1,0.1,0.2,91*,0
CCC(=O)N1CCc2cc(S(=O)(=O)NC(Cc3ccccc3)C(=O)NC3CCCCC3)ccc21 (stereo not given),nt,8,nt,nt,nt,-4
